Among the data in PubChem BioAssay (NCI) are growth inhibition values, retold here.

The structures appear in SMILES notation. This is part of a sample that, as a whole, favours compounds with a hit. Of some 79,000 tested, about 15% had one in any assay. Unmarked numbers belong to inactive results. Activity calls are given as the source filed them. No stated cut-off is given here; in the data, active means growth inhibition above about 70%; inactive means the rest.

Experiment [1] in a line: NCI Yeast Anticancer Drug Screen. Data for the rad50 strain (AID 155).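 Further: 0% = growth of vehicle-only cultures of the same strain.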 To be noted: S. cerevisiae rad50 strain growth inhibition; at 50.0 µM; active compounds read high. A digest of the protocol:
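Readout: growth inhibition relative to vehicle-treated cultures. Compound exposure was carried out in a genetically defined yeast strain deficient in DNA damage repair.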

Experiment [2] can be described thus: NCI Yeast Anticancer Drug Screen. Data for the mec2-1 strain (AID 157). To be noted: S. cerevisiae mec2-1 strain, at 50.0 µM, active compounds read high. A digest of the protocol:
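Yeast mec2-1 mutant treated with compound. Readout: growth inhibition vs vehicle controls.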

A short description of experiment [3]: NCI Yeast Anticancer Drug Screen. Data for the sgs1 mgt1 strain (AID 161).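 Further: 0% = growth of cultures given vehicle only.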 To be noted: S. cerevisiae sgs1 mgt1 strain, at 50.0 µM, active compounds read high. A digest of the protocol:
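Genetically altered yeast, compound exposure, growth inhibition relative to vehicle.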

The nature of experiment [4]: NCI Yeast Anticancer Drug Screen. Data for the cln2 rad14 strain (AID 165).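 Further: 0% = growth equal to vehicle treated cultures.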 To be noted: S. cerevisiae cln2 rad14 strain, at 50.0 µM, active compounds read high. A digest of the protocol:
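cln2 rad14 yeast strain; compound exposure; growth inhibition read vs vehicle controls.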

Experiment [5] can be described thus: NCI Yeast Anticancer Drug Screen. Data for the bub3 strain (AID 167). To be noted: S. cerevisiae bub3 mutant strain, at 50.0 µM, active compounds read high. A digest of the protocol: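 Readout: yeast growth inhibition, expressed relative to vehicle-only wells. The test organism is a mutant strain from a panel with lesions in DNA repair or checkpoint genes.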
The nature of experiment [6]: NCI Yeast Anticancer Drug Screen. Data for the mlh1 rad18 strain (AID 175). To be noted: S. cerevisiae mlh1 rad18 strain growth inhibition; at 50.0 µM; active compounds read high. A digest of the protocol:
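Yeast w/ defined DNA-repair lesions; compound exposure; growth vs vehicle controls → % inhibition.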

For `CCCCCCCC(=O)NS(=O)(=O)c1ccccc1`, the growth inhibition is 31.7% in experiment [1]; 20.7% in experiment [2]; 27.8% in experiment [3]; 52.2% in experiment [4]; 37.2% in experiment [5]; 39.8% in experiment [6].
`COC(=O)C(C)S(=O)(=O)O` (stereo unspecified): the growth inhibition was -12.2% in experiment [1]; -2.5% in experiment [2]; 9.35% in experiment [3]; -80.5% in experiment [4]; 2.9% in experiment [5]; 0.3% in experiment [6].
In the case of `CCN1CCCC(Cl)C1` (stereo unspecified), the growth inhibition is 12.8% in experiment [1]; -41% in experiment [2]; 14.7% in experiment [3]; -0.5% in experiment [4]; -12.4% in experiment [5]; 5.95% in experiment [6].
Regarding `CC1CC[P+](C)(c2ccccc2)c2ccccc21` (stereo unspecified), the growth inhibition in experiment [1] was 26%; in experiment [2], 15.7%; in experiment [3], 1.6%; in experiment [4], -4.6%; in experiment [5], 2.75%; in experiment [6] it was 20.6%.
For `CSC(C(OC(C)=O)C(OC(C)=O)C(OC(C)=O)C(COC(C)=O)OC(C)=O)n1cnc2c(=S)nc[nH]c21` (stereo unspecified), the growth inhibition was 26.4% in experiment [1]; -12.4% in experiment [2]; -11.6% in experiment [3]; 13.2% in experiment [4]; -0.45% in experiment [5]; 1.95% in experiment [6].
`COc1cc2ccc3c4cc(OC)c(OCc5ccccc5)cc4cnc3c2cc1OC`: the growth inhibition is 40.5% in experiment [1]; 0.45% in experiment [2]; 4.9% in experiment [3]; 18.9% in experiment [4]; 27.4% in experiment [5]; 23% in experiment [6].
For the compound `COC(=O)c1ccc(C)[nH]1`, the growth inhibition in experiment [1] was -12.8%; in experiment [2] it was 10.4%; in experiment [3], -22.2%; in experiment [4] it was 26.6%; in experiment [5], 6.4%; in experiment [6], -1.8%.
For `COc1ccc(C(C#N)Cc2ccccc2)c([N+](=O)[O-])c1` (stereo unspecified), the growth inhibition in experiment [1] was 17.6%; in experiment [2] it was -5.75%; in experiment [3] it was 4.8%; in experiment [4], -34.2%; in experiment [5], 0.45%; in experiment [6] it was 16.4%.
As to `CCOC(=O)/C(C=Nc1c(C)n(C)n(-c2ccccc2)c1=O)=C(/C)O`, the growth inhibition in experiment [1] is 19.7%; in experiment [2] it was 10.7%; in experiment [3] it was 11.7%; in experiment [4] it was 27.5%; in experiment [5], 10.8%; in experiment [6] it was 23.6%.
On to `CCN(CC)CCOc1c(C)cccc1C`, for which the growth inhibition in experiment [1] was -5.15%; in experiment [2] it was 3.45%; in experiment [3], -13.1%; in experiment [4], -14.2%; in experiment [5], 12.1%; in experiment [6], -2%.
As for `CCCCCCCCCCCCNC(C)C1=C(O)c2ccccc2C(=O)C1=O` (stereo unspecified), the growth inhibition was 52.6% in experiment [1]; 20.3% in experiment [2]; 50% in experiment [3]; 25.9% in experiment [4]; 15% in experiment [5]; 44.9% in experiment [6].
With `CC(=O)COc1cccc2ccccc12`, the growth inhibition was -1.15% in experiment [1]; -3.1% in experiment [2]; -2.05% in experiment [3]; -36.4% in experiment [4]; -23.8% in experiment [5]; -2.35% in experiment [6].
As to `CC(=O)N(CCCc1ccccc1)C(C)(C)C`, the growth inhibition was 5.95% in experiment [1]; 5.3% in experiment [2]; -3.05% in experiment [3]; -22.1% in experiment [4]; 2.25% in experiment [5]; 6.15% in experiment [6].
For `Cc1cn(C2CCN(CC3COC(C)(C)O3)O2)c(=O)[nH]c1=O` (stereo unspecified), the growth inhibition was -13.5% in experiment [1]; -11.9% in experiment [2]; -26.3% in experiment [3]; -24.9% in experiment [4]; -5.35% in experiment [5]; -19.6% in experiment [6].
As to `COC(=O)CC#N`, the growth inhibition is -13.3% in experiment [1]; 4.9% in experiment [2]; 10.1% in experiment [3]; -2.75% in experiment [4]; -1.2% in experiment [5]; -13.3% in experiment [6].
`Cc1ccc(N=Nc2cc(C)c(N)cc2N)c(S(=O)(=O)O)c1`: the growth inhibition is -33.3% in experiment [1]; -5.35% in experiment [2]; -16.4% in experiment [3]; -38.5% in experiment [4]; 3.45% in experiment [5]; -24.5% in experiment [6].
Take `c1ccc2c(c1)ccc1cccc[n+]12`: the growth inhibition in experiment [1] was -25.4%; in experiment [2] it was -7.75%; in experiment [3], -13%; in experiment [4], -12.4%; in experiment [5], -16.7%; in experiment [6], -36.6%.
Turning to `COc1ccc(C(=O)c2ccc(C)c3c(C)cccc23)cc1`, the growth inhibition was 4.5% in experiment [1]; -9.55% in experiment [2]; 4.9% in experiment [3]; -16.6% in experiment [4]; -7.9% in experiment [5]; 4.85% in experiment [6].
In the case of `FC(F)(F)c1cccc(NC(=S)SCc2ccc(Cl)c(Cl)c2)c1`, the growth inhibition was 98.3% (active) in experiment [1]; 98.8% (active) in experiment [2]; 98.8% (active) in experiment [3]; 99.1% (active) in experiment [4]; 98% (active) in experiment [5]; 98.2% (active) in experiment [6].
Consider `CCCCCCCCCCCCCCCCSC(=N)N`, for which the growth inhibition in experiment [1] was 25.2%; in experiment [2] it was 21.2%; in experiment [3], 55.8%; in experiment [4], 14.1%; in experiment [5] it was 40%; in experiment [6], 38%.
Consider `O=C(Nc1ccc(Cl)cc1C(F)(F)F)C(=O)C1CCCS1(=O)=O` (stereo unspecified), for which the growth inhibition in experiment [1] is -7.05%; in experiment [2] it was -10.9%; in experiment [3], -4.5%; in experiment [4] it was 12.9%; in experiment [5], -6.4%; in experiment [6] it was -8.8%.
